The record followed here is PubChem BioAssay (NCI).

Each structure is given as a SMILES string. Compounds without any hit were thinned out: in the full panel of roughly 83,000, 20% have a hit.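 Each cell line was grown in a 96-well plate and treated with one concentration of compound for 48 hours. Values below 10 were considered active.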 Values without a mark were called inactive. The source made the active and inactive calls.

The assay deals with SN12C renal. The assay can be described thus: NCI-60 one-dose screen, 48 h (100 = growth as untreated, 0 = no growth, -100 = all killed). The conditions noted are these: 10 µM unless noted.
For the molecule `FC(F)(F)c1cc(-c2nnc3n2N=C(N2CCCC2)CS3)cc(C(F)(F)F)c1`, the growth is 69.2%. In the case of `Clc1ccc(C2=NN(c3ccc(Cl)cc3)C(c3cccc(Nc4ccnc5cc(Cl)ccc45)c3)C2)cc1` (stereo not drawn), the growth was 77.7%.

Consider `C=CCN(/C=C/CN(CC=C)CC=C)CC=C`, for which the growth is 104%. The result for `O=C(CNC(=O)c1cccc2ccccc12)Nc1ccccc1Oc1cccc(O)c1` reads 49% [5 µM]; that for `COc1ccc2c(=O)c(OC)c(-c3cc(OC)c(OC)c(OC)c3)oc2c1`, 77%; that for `COc1cnc2c(c1)C(=O)c1c-2n(CCCN2CCC(O)CC2)c(=O)c2cc(F)ccc12`, 9.71% (active). The result for `O=C(/C=C/c1c(-c2ccccc2)[nH]c2ccccc12)S(=O)(=O)c1ccccc1` reads 73.6%; that for `O=C(Nc1nc2c(C(F)(F)F)cccc2s1)c1cc(Cl)ccc1O`, -4.79% (active). For the molecule `CCN(CC)CCOCC[C@H]1CC[C@H]2[C@@H]3[C@H](C)Cc4cc(OS(N)(=O)=O)ccc4[C@H]3CC[C@]12C`, the growth is -62.9% (active).

Consider `COc1cnc2c(c1)C(=O)c1c-2n(CCCN2CCCC2)c(=O)c2cc(F)ccc12`, for which the growth was 9.02% (active). Regarding `COc1cc(-c2n[nH]nc2-c2ccccn2)cc(OC)c1OC`, the growth was 89.7%. As for `COc1cc(C2=NN(C=O)C(c3cccc(Nc4ccnc5cc(Cl)ccc45)c3)C2)cc(OC)c1OC` (stereo not drawn), the growth was 77.2%. Consider `Cc1sc2nc(NCc3ccccc3)[nH]c(=O)c2c1C`, for which the growth is 68.5%. Regarding `CC(=O)N1N=C(c2ccc(Nc3nc(NCCO)nc(NCCO)n3)cc2)CC1c1ccc(Cl)cc1` (stereo not drawn), the growth was 98.8%. On to `COc1ccc(N2CCN(CC(=O)N3CCN(c4nnc(-c5ccc(Cl)cc5)c(-c5ccc(Cl)cc5)n4)CC3)CC2)cc1`, for which the growth is 67.7%. As for `C1CCC(C(CC2CCCCN2)C2CCCCC2)CC1` (stereo not drawn), the growth is 20.8%. The result for `Cc1cc2c(cc1C)[n+](Cc1ccc3ccccc3c1)cn2Cc1ccc2ccccc2c1` reads -87.2% (active); that for `COc1ccc(Oc2ccccc2NC(=O)CNC(=O)c2cccc3ccccc23)cc1`, 46.7% [5 µM]; that for `COc1cccc(N2CCN(CC(=O)N3CCN(c4nnc(-c5ccc(Cl)cc5)c(-c5ccc(Cl)cc5)n4)CC3)CC2)c1`, 76.7%. The result for `CC(=O)N1N=C(c2ccc3c(c2)OCO3)CC1c1c(C)nn(-c2ccccc2)c1N(C)Cc1ccccc1` (stereo not drawn) reads 72.9%. Next, `COc1ccc(C(=O)/C=C/c2cccc(Nc3ccnc4cc(Cl)ccc34)c2)cc1`: 25.7%; `COc1cc(C2CC(C3C(=O)N(C)C(=O)N(C)C3=O)=NN2c2cc(Cl)cc(Cl)c2)cc(OC)c1OC` (stereo not drawn): 93.6%; `O=C1NC(=O)/C(=C\c2ccco2)S1`: 95.8%.

Take `COc1ccc2nc(-c3ccc(Cl)cc3)cc(-c3nnc(SCC(=O)Nc4ccc(C(C)=O)cc4)n3-c3ccccc3)c2c1`: the growth was 114%. Next, `O=C(CNC(=O)c1cccc2ccccc12)Nc1ccccc1Cc1ccccc1`: 56.3% [5 µM]; `CCCCc1n(Cc2ccc3ccccc3c2)cc[n+]1Cc1ccc2ccccc2c1`: -22.3% (active); `COc1cc(C2CC(C3C(=O)N(C)C(=O)N(C)C3=O)=NN2C=O)cc(OC)c1OC` (stereo not drawn): 94%. The result for `CCOC(=O)c1sc(NC(=O)COc2cccc(/C=C3\Cc4ccc(Cl)cc4C3=O)c2)nc1C` reads 105%. Turning to `CCN(CC)c1ccc(C(=C2C=CC(=[N+](CC)Cc3cccc(S(=O)(=O)O)c3)C=C2)c2ccc(N(CC)Cc3cccc(S(=O)(=O)O)c3)cc2)cc1`, the growth was 22.8%.

In the case of `O=C(CNC(=O)c1cccc2ccccc12)Nc1ccccc1Oc1ccc(O)cc1`, the growth is 55% [5 µM]. Next, `COc1cc(C(=O)/C=C/c2cccc(Nc3ccnc4cc(Cl)ccc34)c2)cc(OC)c1OC`: -1.72% (active).

Consider `CN1C(=O)C(C2=NN(C=O)C(c3ccc(F)cc3)C2)C(=O)N(C)C1=O` (stereo not drawn), for which the growth was 97.3%. The result for `O=CN1N=C(c2ccc(Nc3ccnc4cc(Cl)ccc34)cc2)CC1c1ccc(Cl)cc1` (stereo not drawn) reads 36.1%.
